Tested on: TGFBR2
Conditions: concentration: 1 μM, replicates: in singlicate; n = 1
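Further: KINOMEscan kinase panel screen.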

Row | Compound | %Inh
1 | Cn1cc(-c2cnc(N)c3c(-c4ccc5c(c4)CCN5C(=O)Cc4ccccc4)csc23)cn1 [GSK2593074] | 4%
2 | CN(C)CCNS(=O)(=O)c1ccc(-c2ccnc3[nH]ccc23)cc1 [GSK977620] | 0%
3 | O=C(Nc1n[nH]c2nc(-c3cccc(O)c3)ccc12)C1CC1 [SB-711805] | 87%
4 | Nc1cccc(-c2ccc3c(N)n[nH]c3c2)c1 [GSK2193613] | 0%
5 | Cl.O=C(Nc1ccc(Oc2ccc3[nH]c(NC(=O)c4ccco4)nc3c2)cc1)Nc1cc(C(F)(F)F)ccc1F [GW683134] | 0%
6 | COc1cccc2c(-c3ccncc3)c(-c3ccc(F)cc3)nn12 [GW468513] | 47%
7 | COc1cc(Nc2ccnc3cc(-c4ccncc4)ccc23)cc(OC)c1OC.Cl [GW494610] | 59%
8 | O=C(O)C(F)(F)F.O=c1[nH]ccc2nc(N[C@@H]3CCNC3)nc(Nc3ccc4c(c3)S(=O)(=O)CC4)c12 [GSK2181306] | 0%
9 | Cl.N#CCc1ccc(Nc2nccc(Nc3ccc(Oc4ccccc4)cc3)n2)cc1 [GW639905] | 8%
10 | Cc1ccc(O)cc1Nc1ccnc2cc(-c3ccc(CN4CCCCC4)o3)ccc12 [GW557777] | 98%
11 | Cl.Cl.NC(CNC(=O)c1cc(Br)c(-c2ccnc3[nH]ccc23)s1)c1ccccc1 (stereo not shown) [GSK1322949] | 32%
12 | CN(c1ccc2c(c1)nc(NCc1ccccc1)n2C)c1ccnc(Nc2ccc(CS(C)(=O)=O)cc2)n1.Cl [GW811603] | 5%
13 | Cc1ccc(O)cc1Nc1ccnc2ccc(C(C)(C)C)cc12 [GW856805] | 93.2%
14 | COC(=O)Nc1nc2ccc(Oc3ccc(NC(=O)Nc4cc(C(F)(F)F)ccc4F)cc3)cc2[nH]1.Cl [GW654607] | 7%
15 | Cn1cc(-c2ccc3c(c2)CCN3C(=O)Cc2cc(F)cc(C(F)(F)F)c2)c2c(N)ncnc21 [GSK2635225] | 0%
16 | COc1cccc(CC(=O)N2CCc3cc(-c4cn(C)c5ncnc(N)c45)ccc32)c1 [GSK2608899] | 6%
17 | N#Cc1cnc2cc(-c3cnc(CNCCN4CCOCC4)s3)ccc2c1Nc1ccc(Oc2ccccc2)cc1 [GW664114] | 0%
18 | O=C(Nc1n[nH]c2cc(-c3cccs3)ccc12)C1CC1 [SB-731284] | 0%
19 | CN(C)CCOc1ccc(-c2cc(-c3ccc(Cl)c(O)c3)c(-c3ccncc3)[nH]2)cc1.Cl.Cl [SB-684387] | 75%
20 | Cc1cccc(Nc2nc(NCCN)ncc2C(N)=O)c1 [GSK1292139] | 0%
21 | COC(=O)Nc1nc2cc(Oc3ccc(NC(=O)Nc4cccc(SC)c4)cc3)ccc2[nH]1.Cl [GW697999] | 0%
22 | Nc1ncnc2scc(-c3ccc(NC(=O)Cc4cc(F)ccc4F)cc3)c12.O=C(O)C(F)(F)F [SB-731254-M] | 20%
23 | CC(C)c1nc(-c2ccc(F)c(NS(=O)(=O)c3c(F)cccc3F)c2)c(-c2ccnc(Nc3ccc(N4CCOCC4)nc3)n2)s1 [GSK1804250] | 92.9%
24 | NCCC(NC(=O)c1cc(Br)c(-c2ccnc3[nH]ccc23)s1)c1ccccc1.O=C(O)C(F)(F)F.O=C(O)C(F)(F)F (stereo not shown) [GSK1307810] | 0%
25 | COc1ccc(NC(=O)c2ccoc2)cc1-c1ccc(C(=O)NCC2CC2)cc1 [GW810437] | 0%

Source: article PMC5540273 (PLoS ONE, 2017)
